Results from the supplement of paper PMC12669032.
Unmarked numbers belong to inactive results.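 The calls were made as follows: active = AUC reduced over 20% with Padj below 0.05 in at least 2 of 3 replicates; inactive = otherwise.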

Experiments:
Assay in all cases: growth AUC relative to DMSO control (median of replicates) (fraction); higher = more growth (less inhibition), active = hit call of the paper
Details in all cases: 20 µM; 24 h
Akkermansia muciniphila = system: Akkermansia muciniphila
Procedure, shortened: (§1)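 Gut bacteria were grown singly in mGAM at 37 °C without oxygen, from OD600 0.05, alongside 20 µM compound in 1% DMSO, and OD600 was read each hour for 24 h. Area under the growth curve was normalised to the median of solvent-only wells per plate, or to row and column medians on the industrial chemical plate. The minimum OD was set to 0 beforehand, and the reported value is the median of three biological replicates grown on separate days.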

Bacteroides caccae = system: Bacteroides caccae
Procedure, shortened: as §1

Bacteroides clarus = system: Bacteroides clarus
Procedure, shortened: as §1

Bacteroides dorei = system: Bacteroides dorei
Procedure, shortened: as §1

Bacteroides stercoris = system: Bacteroides stercoris
Procedure, shortened: as §1

[1] = system: Bacteroides thetaiotaomicron
Procedure, shortened: as §1

Bacteroides uniformis = system: Bacteroides uniformis
Procedure, shortened: as §1

[2] = system: Bifidobacterium longum subsp. longum
Procedure, shortened: as §1

Clostridium difficile = system: Clostridium difficile
Procedure, shortened: as §1

Collinsella aerofaciens = system: Collinsella aerofaciens
Procedure, shortened: as §1

Structure (SMILES) | growth AUC (Akkermansia muciniphila) | growth AUC (Bacteroides caccae) | growth AUC (Bacteroides clarus) | growth AUC (Bacteroides dorei) | growth AUC (Bacteroides stercoris) | growth AUC [1] | growth AUC (Bacteroides uniformis) | growth AUC [2] | growth AUC (Clostridium difficile) | growth AUC (Collinsella aerofaciens)
CCOP(=O)(SC(C)CC)SC(C)CC (stereo not given) | 0.94 | 1.01 | 0.962 | 1.02 | 0.949 | 0.993 | 0.981 | 0.97 | 0.982 | 0.933
CC#Cc1cc(C)nc(Nc2ccccc2)n1 | 1.08 | 1.01 | 0.991 | 0.941 | 1 | 0.945 | 0.975 | 0.978 | 0.965 | 0.995
CC(=NCc1ccc(Cl)nc1)NC#N | 1.01 | 1.02 | 1.05 | 1.04 | 1.1 | 0.99 | 1.03 | 1.02 | 1.03 | 1.02
Cc1cc(Cl)ccc1OCC(=O)O | 1.02 | 0.996 | 1.01 | 0.933 | 0.945 | 1.02 | 1 | 1.1 | 0.967 | 1.04
CCOC(=O)c1cn2nc(OP(=S)(OCC)OCC)cc2nc1C | 1.14 | 0.973 | 0.945 | 0.904 | 0.876 | 0.991 | 0.834 | 1.05 | 0.988 | 0.967
OC(Cc1ccccc1Cl)(Cn1[nH]cnc1=S)C1(Cl)CC1 (stereo not given) | 1.02 | 0.971 | 0.856 | 0.91 | 1.04 | 0.821 | 0.805 | 0.842 | 0.985 | 1.04
O=P(Oc1ccccc1)(Oc1ccccc1)Oc1ccccc1 | 0.805 | 0.898 | 0.958 | 0.96 | 0.755 (active) | 0.901 | 0.923 | 0.919 | 1 | 1.02
COP(=S)(OC)Oc1ccc(S(=O)(=O)N(C)C)cc1 | 0.82 | 0.947 | 0.999 | 0.962 | 0.84 | 0.983 | 0.981 | 0.984 | 0.976 | 0.977
O=C1C(Cl)=C(Cl)C(=O)C(Cl)=C1Cl | 1.08 | 1.09 | 1.01 | 0.978 | 0.877 | 0.986 | 0.976 | 0.969 | 1.03 | 0.992
CCOP(=S)(OCC)OP(=S)(OCC)OCC | 0.981 | 0.986 | 0.953 | 0.993 | 1.02 | 0.956 | 0.988 | 1.01 | 0.986 | 1.02
COc1cc(OC)nc(NC(=O)NS(=O)(=O)c2ncccc2C(=O)N(C)C)n1 | 1 | 0.94 | 0.98 | 0.957 | 1.11 | 1.01 | 1.01 | 0.96 | 1 | 0.965
CCOC(=O)C(C)OC(=O)c1cc(Oc2ccc(C(F)(F)F)cc2Cl)ccc1[N+](=O)[O-] (stereo not given) | 0.88 | 0.95 | 0.931 | 0.985 | 0.992 | 0.987 | 0.966 | 0.947 | 0.978 | 0.857
CN1COCN(Cc2cnc(Cl)s2)/C1=N/[N+](=O)[O-] | 0.919 | 1 | 0.976 | 0.932 | 1.03 | 0.999 | 0.988 | 0.984 | 1.01 | 1.02
CCCOc1nn(C(=O)[N-]S(=O)(=O)c2ccccc2C(=O)OC)c(=O)n1C.[Na+] | 0.978 | 1.02 | 0.979 | 1.02 | 1.13 | 0.992 | 0.972 | 1.01 | 0.994 | 1.02
ClCC1C(CCl)C2(Cl)C(Cl)=C(Cl)C1(Cl)C2(Cl)Cl (stereo not given) | 0.995 | 0.971 | 0.999 | 0.972 | 0.985 | 0.994 | 1.01 | 1.02 | 0.989 | 0.962
Cc1ccc(N=CN(C)C=Nc2ccc(C)cc2C)c(C)c1 | 1.13 | 1.01 | 1.06 | 0.983 | 1.05 | 1.01 | 1.02 | 1.03 | 1.04 | 1.01
CS/C(C)=N/OC(=O)N(C)SN(C)C(=O)O/N=C(\C)SC | 0.98 | 1.02 | 0.943 | 1.05 | 1.09 | 1.03 | 1.02 | 1.04 | 1.01 | 0.932
O=c1[nH]c2c(c(=O)n1C1CCCCC1)CCC2 | 0.895 | 1.01 | 0.944 | 0.957 | 0.925 | 0.978 | 0.972 | 0.963 | 0.972 | 0.95
Cc1ccn2nc(S(=O)(=O)Nc3c(F)cccc3F)nc2n1 | 1.04 | 0.968 | 0.986 | 0.957 | 0.955 | 0.985 | 1.06 | 1.03 | 1.03 | 0.945
COP(=O)(OC)C(O)C(Cl)(Cl)Cl (stereo not given) | 0.955 | 1.04 | 1.01 | 1 | 1.01 | 1.01 | 1.02 | 1.02 | 1 | 1.01
O=C1C2(Cl)C3(Cl)C4(Cl)C(Cl)(Cl)C5(Cl)C3(Cl)C1(Cl)C5(Cl)C24Cl (stereo not given) | 0.849 | 0.0318 (active) | 0.02 (active) | 0.0186 (active) | 0.00866 (active) | 0.0105 (active) | 0.0112 (active) | 0.28 (active) | 0.0161 (active) | 0.0984 (active)
CCN(Cc1ccc(Cl)nc1)/C(=C/[N+](=O)[O-])NC | 0.913 | 0.991 | 0.991 | 0.975 | 0.939 | 0.972 | 1.01 | 0.983 | 0.981 | 0.976
CO/N=C(/C(=O)OC)c1ccccc1COc1ccccc1C | 0.899 | 0.979 | 0.957 | 0.964 | 0.993 | 0.907 | 0.955 | 0.874 | 1.02 | 0.991
CNC(=O)Oc1cc(C)c(S(C)=O)c(C)c1 (stereo not given) | 0.977 | 0.949 | 0.999 | 1 | 1.13 | 0.978 | 1.02 | 1.04 | 0.968 | 1.05
CCCN(CCC)N=O | 1.07 | 1.01 | 1.02 | 1 | 1 | 0.999 | 1.03 | 0.902 | 1.01 | 0.977
CCCCCCCCCCCCC1=C(OC(C)=O)C(=O)c2ccccc2C1=O | 1.04 | 0.926 | 0.934 | 0.969 | 0.988 | 0.996 | 0.987 | 0.827 | 0.926 | 0.0278 (active)
COC(=O)NS(=O)(=O)c1ccc(N)cc1 | 1 | 0.901 | 0.995 | 0.916 | 0.959 | 0.948 | 0.867 | 1.03 | 0.913 | 0.876
CCOP(=O)(OCC)OP(=O)(OCC)OCC | 1.07 | 0.988 | 1 | 0.956 | 0.932 | 1.03 | 0.992 | 1.02 | 1.03 | 0.966
